# Reference: PubChem BioAssay AID1159580 (chemical genetic matrix, 2015)
# The campaign covered roughly 5,500 compounds. About 2,000 (36%) were called active. About 18% were inconclusive and are not listed. This is one part of the list. Values without a mark were called inactive. Cut-off read from the data, not from the text of the source: active = normalized growth mostly below about 0.91 (no sharp cut-off); inconclusive = no clear call, values can overlap the other calls; inactive = mostly above about 0.92.
# Test: chemical genetic growth profiling, strain panel (AID 1159580);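 note: tested at 20 µM; growth read once vehicle control cultures reached saturation at 30 °C; 1 = growth at the plate median or of vehicle wells; lower values mean less growth of the strain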
# Conditions: S. cerevisiae deletion strains, growth OD
# [1] = locus YDL101C, strain DUN1, active compounds read low
# [2] = locus YHR030C, strain SLT2, active compounds read low
smiles,measurement,setting,value
O=C(Oc1ccc(C2SCCS2)cc1)c1cccs1,normalized growth,"locus YAR019C, strain CDC15, active compounds read low",1
same,normalized growth,"locus YBL105C, strain PKC1, active compounds read low",1.01
same,normalized growth,"locus YBR135W, strain CKS1, active compounds read low",0.997
same,normalized growth,"locus YBR136W, strain MEC1, active compounds read low",1.01
same,normalized growth,"locus YBR160W, strain CDC28, active compounds read low",1
same,normalized growth,"locus YDL017W, strain CDC7, active compounds read low",0.999
same,normalized growth,"locus YDL028C, strain MPS1, active compounds read low",0.993
same,normalized growth,[1],1.01
same,normalized growth,"locus YDL108W, strain KIN28, active compounds read low",0.996
same,normalized growth,"locus YDL132W, strain cdc53, active compounds read low",0.995
same,normalized growth,"locus YDL214C, strain PRR2, active compounds read low",0.775
same,normalized growth,"locus YDR052C, strain DBF4, active compounds read low",1.01
same,normalized growth,"locus YDR054C, strain cdc34, active compounds read low",1
same,normalized growth,"locus YDR226W, strain ADK1, active compounds read low",1
same,normalized growth,"locus YDR477W, strain SNF1, active compounds read low",0.818
same,normalized growth,"locus YER123W, strain YCK3, active compounds read low",0.812
same,normalized growth,"locus YER133W, strain GLC7, active compounds read low",0.834
same,normalized growth,"locus YFL009W, strain cdc4, active compounds read low",1
same,normalized growth,"locus YFL029C, strain CAK1, active compounds read low",1.02
same,normalized growth,"locus YFR003C, strain YPI1, active compounds read low",1.01
same,normalized growth,"locus YFR019W, strain FAB1, active compounds read low",0.689 (active)
same,normalized growth,"locus YFR028C, strain CDC14, active compounds read low",0.988
same,normalized growth,"locus YGR040W, strain KSS1, active compounds read low",0.869
same,normalized growth,"locus YGR052W, strain FMP48, active compounds read low",0.821
same,normalized growth,"locus YGR092W, strain DBF2, active compounds read low",0.768
same,normalized growth,[2],0.667 (active)
same,normalized growth,"locus YHR079C, strain IRE1, active compounds read low",0.678
same,normalized growth,"locus YHR082C, strain KSP1, active compounds read low",0.716
same,normalized growth,"locus YHR205W, strain SCH9, active compounds read low",0.936
same,normalized growth,"locus YIL147C, strain SLN1, active compounds read low",1
same,normalized growth,"locus YJL095W, strain BCK1, active compounds read low",0.572
same,normalized growth,"locus YJL128C, strain PBS2, active compounds read low",0.951
same,normalized growth,"locus YJL157C, strain FAR1, active compounds read low",0.716
same,normalized growth,"locus YJR016C, strain ILV3, active compounds read low",1
same,normalized growth,"locus YJR066W, strain TOR1 (second series), active compounds read low",0.884
same,normalized growth,"locus YJR066W, strain TOR1, active compounds read low",0.684
same,normalized growth,"locus YKL048C, strain ELM1, active compounds read low",0.937
same,normalized growth,"locus YKL067W, strain YNK1, active compounds read low",0.684 (active)
same,normalized growth,"locus YKL101W, strain HSL1, active compounds read low",0.852
same,normalized growth,"locus YKL193C, strain SDS22, active compounds read low",0.997
same,normalized growth,"locus YKL203C, strain TOR2, active compounds read low",0.876
same,normalized growth,"locus YLR113W, strain HOG1, active compounds read low",0.884
same,normalized growth,"locus YLR133W, strain CKI1, active compounds read low",0.896
same,normalized growth,"locus YLR403W, strain SFP1, active compounds read low",0.763
same,normalized growth,"locus YML070W, strain DAK1, active compounds read low",0.726
same,normalized growth,"locus YMR001C, strain CDC5, active compounds read low",1.01
same,normalized growth,"locus YMR205C, strain PFK2 (second series), active compounds read low",0.805
same,normalized growth,"locus YMR277W, strain FCP1, active compounds read low",1
same,normalized growth,"locus YNL006W, strain LST8, active compounds read low",1
same,normalized growth,"locus YNL020C, strain ARK1, active compounds read low",0.829
same,normalized growth,"locus YNL161W, strain CBK1, active compounds read low",1
same,normalized growth,"locus YNL183C, strain NPR1, active compounds read low",0.81
same,normalized growth,"locus YNL207W, strain RIO2, active compounds read low",1
same,normalized growth,"locus YNL222W, strain SSU72, active compounds read low",0.999
same,normalized growth,"locus YNL307C, strain MCK1 (second series), active compounds read low",0.784
same,normalized growth,"locus YOL078W, strain AVO1, active compounds read low",0.997
same,normalized growth,"locus YOL136C, strain PFK27, active compounds read low",0.701
same,normalized growth,"locus YOR061W, strain CKA2, active compounds read low",0.737
same,normalized growth,"locus YOR119C, strain RIO1, active compounds read low",0.785
same,normalized growth,"locus YOR231W, strain MKK1, active compounds read low",0.549 (active)
same,normalized growth,"locus YOR329C, strain SCD5, active compounds read low",1.01
same,normalized growth,"locus YPL031C, strain PHO85, active compounds read low",0.697
same,normalized growth,"locus YPL153C, strain RAD53, active compounds read low",0.777
same,normalized growth,"locus YPL204W, strain HRR25, active compounds read low",0.852
same,normalized growth,"locus YPL209C, strain IPL1, active compounds read low",1.01
same,normalized growth,"locus YPL256C, strain CLN2, active compounds read low",0.776 (active)
same,normalized growth,"locus YPR025C, strain CCL1, active compounds read low",0.997
same,normalized growth,"locus YPR106W, strain ISR1, active compounds read low",1.01
same,normalized growth,"locus YPR111W, strain DBF20, active compounds read low",1
same,normalized growth,"strain NNK1, active compounds read low",1.03
same,normalized growth,"strain TSCII, active compounds read low",1.02
O=C(Oc1ccc(F)cc1)c1cccs1,normalized growth,"locus YAL013W, strain DEP1, active compounds read low",1.01
same,normalized growth,"locus YBR229C, strain ROT2, active compounds read low",1.01
same,normalized growth,[1],1.03
same,normalized growth,"locus YDR150W, strain NUM1, active compounds read low",0.941
same,normalized growth,"locus YEL061C, strain CIN8, active compounds read low",1
same,normalized growth,"locus YGR078C, strain PAC10, active compounds read low",1.01
same,normalized growth,[2],0.987
same,normalized growth,"locus YHR087W, strain rtc3, active compounds read low",0.992
same,normalized growth,"locus YJR043C, strain POL32, active compounds read low",1.03
same,normalized growth,"locus YJR075W, strain HOC1, active compounds read low",0.986
same,normalized growth,"locus YLR039C, strain RIC1, active compounds read low",1.05
same,normalized growth,"locus YLR058C, strain SHM2 (second series), active compounds read low",0.995
same,normalized growth,"locus YLR085C, strain ARP6, active compounds read low",0.992
same,normalized growth,"locus YLR262C, strain YPT6, active compounds read low",0.967
same,normalized growth,"locus YML094W, strain GIM5, active compounds read low",0.989
same,normalized growth,"locus YMR219W, strain ESC1, active compounds read low",0.993
same,normalized growth,"locus YMR263W, strain SAP30, active compounds read low",0.966
same,normalized growth,"locus YNL153C, strain GIM3, active compounds read low",1.02
same,normalized growth,"locus YNL298W, strain CLA4 (second series), active compounds read low",1.03
same,normalized growth,"locus YNL322C, strain KRE1, active compounds read low",1
same,normalized growth,"locus YNR030W, strain Alg12, active compounds read low",1.02
same,normalized growth,"locus YPL055C, strain LGE1, active compounds read low",0.91
same,normalized growth,"locus YPL241C, strain CIN2, active compounds read low",1
same,normalized growth,"locus YPR135W, strain CTF4, active compounds read low",1.01
